Only some compounds are listed: those with a hit (about 2.9% of all), similar ones and a draw of the others.
DRD3 antagonist – D3 dopamine receptor (human) antagonism; D3R cells, DiscoveRx beta-arrestin luminescence, antagonist mode; hits give low values; actives 2.5% (n = 360,000); max response, negative = inhibition, %; P35462; in the data active = max response below about -50%; inconclusive = no clear call, values can overlap the other calls
Target sequence (P35462 whole entry, looked up): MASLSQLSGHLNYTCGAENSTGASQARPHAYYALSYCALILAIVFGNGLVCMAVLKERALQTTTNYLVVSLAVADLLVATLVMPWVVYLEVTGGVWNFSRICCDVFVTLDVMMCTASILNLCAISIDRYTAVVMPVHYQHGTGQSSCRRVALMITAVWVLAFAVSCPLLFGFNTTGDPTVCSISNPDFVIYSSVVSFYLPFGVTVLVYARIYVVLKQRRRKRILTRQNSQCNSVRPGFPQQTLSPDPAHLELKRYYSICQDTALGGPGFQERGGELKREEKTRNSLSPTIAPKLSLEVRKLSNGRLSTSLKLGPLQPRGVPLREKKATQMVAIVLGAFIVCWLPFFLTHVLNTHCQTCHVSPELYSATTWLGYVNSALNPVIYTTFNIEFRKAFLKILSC
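Cells expressing the human receptor were seeded at 1500 cells/well, incubated overnight at 37 degrees C in 5% CO2, then exposed to library compounds with dopamine controls for 90 minutes at 37 degrees C before luminescent detection.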
DRD3 agonist – activates the human D3 dopamine receptor; P35462; D3R DiscoveRx beta-arrestin cells, luminescence, 90 min; max activation, %; actives 0.58% (n = 410,000); in the data active = max activation above about 30%
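Agonist mode: compounds and dopamine controls were applied to plated cells for 90 min at 37 degrees C after an overnight attachment at 1500 cells/well. Luminescent read-out followed 30 - 60 minutes at room temperature with DiscoveRx detection reagent.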
Integrin act MD – activates integrin-mediated alleviation for muscular dystrophy. Potency, µM (doses to about 38.3 µM), hits mostly activators. actives 0.064% (n = 350,000). alpha7betagal myoblasts, beta-gal FDG fluorescence, 48 h; note: nearly all actives have a fitted effect of over 60% in size
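Alpha7betagal+/- myoblasts (passage 13) were plated 16-24 hr, then exposed to compounds (1:260 dilution of DMSO stock) for 48 hours at 37C. After MPER lysis, β-galactosidase reporter activity was read as FDG fluorescence (ex 480/em 540) after 30 minutes.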
B2AR arrestin – recruits beta-arrestin to the human beta2-adrenergic receptor; beta-arrestin recruitment to beta2AR, cell-based reporter; Potency, µM (series often up to 46.1 µM), usual class: activators; actives 0.02% (n = 330,000); AID 492947; note: nearly all actives have a fitted effect of over 65% in size
IDH1 R132H inh – inhibitors of human mutant IDH1 R132H; O75874; IDH1-R132H enzyme, NADPH consumption, diaphorase/resazurin fluorescence; Potency, µM (titrated, usually from 76.6 µM), actives largely listed as inhibitors; actives 0.093% (n = 390,000); AID 602179; note: nearly all actives have a fitted effect of over 65% in size
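IDH1-R132H (0.5 ug/mL dispensed) in pH 7.5 Tris buffer was preincubated 30 min with compound, then given a substrate mix of 0.016 mM NADPH and 2 mM alpha-KG for 80 min at room temperature; remaining NADPH was read by diaphorase/resazurin fluorescence.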
A number is an active result; ! = not confirmed by another sample. Unless noted, calls come from the whole dose curve; as a rule, active = well fitted curve in the direction sought with a large enough effect; inconclusive = small, poorly fitted or top-dose-only effect, or another doubt; inactive = no such curve, though single readings can be large; an effect the other way counts as inactive or inconclusive.

Results for CCOC(=O)C1=C(COC(=O)CCOc2ccccc2C)NC(=O)NC1C (configuration not stated) ?
DRD3 antagonist: -65.2; DRD3 agonist: inactive; Integrin act MD: inactive; B2AR arrestin: inactive; IDH1 R132H inh: inactive

Results for Cc1csc2c(NC3CCN(Cc4ccccc4)CC3)ncnc12 ?
DRD3 antagonist: -81; DRD3 agonist: inactive; Integrin act MD: inactive; B2AR arrestin: inactive; IDH1 R132H inh: inactive

Results for O=C(Nc1ccc2c(c1)OCCO2)C(c1cc2ccccc2o1)N1CCN(C/C=C/c2ccccc2)CC1 (configuration not stated) ?
DRD3 antagonist: -111; DRD3 agonist: inactive

What do the screens show for `CN(C)C(=O)C(CCN1CCC(O)(c2ccc(Cl)cc2)CC1)(c1ccccc1)c1ccccc1`?
DRD3 antagonist: -81; DRD3 agonist: inactive; IDH1 R132H inh: inactive

What do the screens show for `Cn1cccc1/C=N/n1c(-c2ccccc2)n[nH]c1=S`?
DRD3 antagonist: -98; DRD3 agonist: inactive; Integrin act MD: inactive; B2AR arrestin: inactive; IDH1 R132H inh: inactive

What do the screens show for `COc1ccc(CC(=O)NNC2=Nc3cccc4cccc2c34)cc1OC`?
DRD3 antagonist: inconclusive; DRD3 agonist: inactive; Integrin act MD: inactive; B2AR arrestin: inactive; IDH1 R132H inh: inactive

How did Cc1onc(-c2c(F)cccc2Cl)c1C(=O)O/N=C(\N)c1ccc([N+](=O)[O-])o1 do in these assays?
DRD3 antagonist: inactive; DRD3 agonist: 33; Integrin act MD: inactive; B2AR arrestin: inactive; IDH1 R132H inh: inactive

What do the screens show for `CCOC(=O)c1c[nH]c2cc(OCC(C)C)c(OCC(C)C)cc2c1=O`?
DRD3 agonist: inactive

How did COc1cc(C)ccc1OCCOCCN(C)Cc1ccccc1 do in these assays?
DRD3 antagonist: inconclusive; DRD3 agonist: inactive; Integrin act MD: inactive; B2AR arrestin: inactive; IDH1 R132H inh: inactive

Results for Cc1ccc(NC(=O)CN2C(=O)C3(SCC(=O)N3c3cccc(Cl)c3)c3ccccc32)cc1C (configuration not stated) ?
DRD3 agonist: inactive; IDH1 R132H inh: inactive

Results for O=[N+]([O-])c1ccc(N2CCN(C(=S)NCc3ccc(Cl)cc3)CC2)cc1 ?
DRD3 antagonist: -53; DRD3 agonist: inactive; Integrin act MD: inactive; B2AR arrestin: inactive; IDH1 R132H inh: inactive

How did CCCOc1ccc(F)cc1-c1cc(C(=O)NCc2ccccc2)[nH]n1 do in these assays?
DRD3 antagonist: -99; DRD3 agonist: inactive

What do the screens show for `NC(=O)c1c(-c2cccs2)csc1N`?
DRD3 antagonist: -53.5; DRD3 agonist: inactive; Integrin act MD: inactive; B2AR arrestin: inactive; IDH1 R132H inh: inactive

How did COc1ccccc1CNC(=O)CCn1c(=O)c2cccn2c2cccnc21 do in these assays?
DRD3 agonist: inactive; IDH1 R132H inh: inactive

How did CC(=O)Nc1ccc(NC(=O)C2Cc3c(-c4cccc(NC(C)=O)c4)ccnc3O2)cc1 (configuration not stated) do in these assays?
DRD3 antagonist: inactive; DRD3 agonist: inactive

Results for Cc1ccc(C(=O)N/C(=C\c2ccc(Cl)cc2)C(=O)NC2CCCCC2)cc1 ?
DRD3 agonist: inactive; IDH1 R132H inh: inactive

What do the screens show for `CCCc1nc2ccccc2n1C(CC)C(=O)NC(C)(C)C` (configuration not stated)?
DRD3 antagonist: inactive; DRD3 agonist: inactive

What do the screens show for `COc1ccc(C(=O)CSc2n[nH]c(-c3ccco3)n2)cc1`?
DRD3 antagonist: -59.1; DRD3 agonist: inactive; Integrin act MD: inactive; B2AR arrestin: inactive; IDH1 R132H inh: inactive

How did CCOc1ccc(S(=O)(=O)N(C)c2ccc(OCC(=O)NCC3CCCO3)cc2)cc1 (configuration not stated) do in these assays?
DRD3 antagonist: inactive; DRD3 agonist: inactive; Integrin act MD: inactive; B2AR arrestin: inactive; IDH1 R132H inh: inactive

Results for COC(=O)CN1C(c2ccccc2)=Nc2ccc(Cl)cc2C1c1ccccc1 (configuration not stated) ?
DRD3 antagonist: -56; DRD3 agonist: inactive; Integrin act MD: inactive; B2AR arrestin: inactive; IDH1 R132H inh: inactive

What do the screens show for `COc1ccc(C2=NC(c3ccncc3)=Nc3ccc(OC)cc3N2)cc1`?
DRD3 agonist: inactive; IDH1 R132H inh: inactive

How did COc1cc(OC)c(NC(=O)CN(C)S(=O)(=O)c2ccc3[nH]c(=O)oc3c2)cc1Cl do in these assays?
DRD3 antagonist: inactive; DRD3 agonist: inactive; Integrin act MD: inactive; B2AR arrestin: inactive; IDH1 R132H inh: inactive

Results for CCc1nc2c(OCCC3CCCCC3)cccn2c1N(C)C(=O)c1ccccc1F ?
DRD3 antagonist: -57; DRD3 agonist: inactive

How did O=c1c2ccccc2nc2n1CCCCC2 do in these assays?
DRD3 antagonist: inactive; DRD3 agonist: inactive; Integrin act MD: inactive; B2AR arrestin: inactive; IDH1 R132H inh: inactive

Results for CCN1CCN(c2sc(S(=O)(=O)CC)nc2S(=O)(=O)c2ccc(C)cc2)CC1 ?
DRD3 antagonist: -79.9; DRD3 agonist: inactive; Integrin act MD: inactive; IDH1 R132H inh: inactive

How did CSc1ccccc1C(=O)C1CCCN(Cc2cnn(-c3ccccc3)c2)C1 (configuration not stated) do in these assays?
DRD3 antagonist: -76; DRD3 agonist: inactive; Integrin act MD: inactive; B2AR arrestin: inactive; IDH1 R132H inh: inactive

Results for COc1ccc(-c2csc(N(CCCN(C)C)C(=O)c3cccs3)n2)cc1 ?
DRD3 antagonist: -58; DRD3 agonist: inactive; Integrin act MD: inactive; B2AR arrestin: inactive; IDH1 R132H inh: inactive

How did Cc1ccc(C2=CC(=O)C[C@H](c3ccc4c(c3)OCO4)C2)cc1 do in these assays?
DRD3 antagonist: inactive; DRD3 agonist: inactive; Integrin act MD: inactive; B2AR arrestin: inactive; IDH1 R132H inh: inactive

What do the screens show for `COc1cn(CC(=O)Nc2cc(C)ccc2C)c(CN2CCCCC2)cc1=O`?
DRD3 agonist: inactive; IDH1 R132H inh: inactive

What do the screens show for `COc1ccc(C)cc1NS(=O)(=O)c1cccc2nonc12`?
DRD3 antagonist: -52.1; DRD3 agonist: inactive; Integrin act MD: inactive; B2AR arrestin: inactive; IDH1 R132H inh: inactive

Results for Cc1ccc(CNc2ccc(O)cc2)cc1 ?
DRD3 antagonist: -53; DRD3 agonist: inactive; Integrin act MD: inactive; B2AR arrestin: inconclusive; IDH1 R132H inh: inactive

How did O=C(N1CCN(Cc2ccccc2)CC1)C12CC3CC(CC(C3)C1)C2 do in these assays?
DRD3 antagonist: -65; DRD3 agonist: inactive; Integrin act MD: inactive; B2AR arrestin: inactive; IDH1 R132H inh: inactive

How did COC(=O)c1sc2cccc(F)c2c1S(=O)(=O)NCc1ccc(Cl)cc1 do in these assays?
DRD3 agonist: inactive; IDH1 R132H inh: inactive

What do the screens show for `C[C@H](O)[C@@H]1CN2CCc3c([nH]c4ccccc34)[C@@H]2C[C@@H]1N(C)C(=O)Nc1cc(Cl)cc(Cl)c1`?
DRD3 antagonist: -50.3; DRD3 agonist: inactive; Integrin act MD: inactive; IDH1 R132H inh: inactive
